Screen size: about 370,000 compounds; about 4,800 (1.3%) were called active. What follows is part of a selection rich in actives, with near analogues and random picks from the rest. A number with no mark means an inactive call.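 The calls were made as follows: active = inhibition above about 21% made by adding two undisclosed values (limit read from the data); inactive = the rest.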

As usually defined, the inhibition is the drop in the measured response relative to a control, in per cent.

This assay deals with Protein arginine N-methyltransferase 1 (Homo sapiens) (UniProt Q99873). Nature of the assay: human PRMT1 activity-probe blockers – biochemical, fluorescence polarization, primary screen (AID 652257). The conditions noted are these: recombinant PRMT1, activity-based probe fluorescence polarization; at 2.79 µM; active compounds read high.
Protein arginine N-methyltransferase 1 (Homo sapiens), sequence (Q99873 whole entry, looked up): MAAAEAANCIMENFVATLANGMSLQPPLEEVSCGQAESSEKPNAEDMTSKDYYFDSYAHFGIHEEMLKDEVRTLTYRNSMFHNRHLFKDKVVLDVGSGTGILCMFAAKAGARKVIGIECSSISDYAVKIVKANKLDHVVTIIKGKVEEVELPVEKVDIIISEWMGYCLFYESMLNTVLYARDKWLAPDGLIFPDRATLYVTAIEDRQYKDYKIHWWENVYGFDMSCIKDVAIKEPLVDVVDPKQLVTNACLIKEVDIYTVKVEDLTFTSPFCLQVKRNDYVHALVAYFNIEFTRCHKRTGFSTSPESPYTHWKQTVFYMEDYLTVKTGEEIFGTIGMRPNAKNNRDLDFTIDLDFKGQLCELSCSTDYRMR
With `CC(=O)C1(O)CCC2C3CCC4=C(Cl)C(=O)CCC4(C)C3CCC21C` (centres undefined), the inhibition is -3.26%.
As for `CCOc1ccc(-c2cc(C)[n+](CCN(CC)CC)c(-c3ccc(OCC)cc3)c2)cc1`, the inhibition is 4.49%.
Regarding `Cc1cc(/C=C2/C(=O)NC(=O)N(Cc3ccco3)C2=O)c(C)n1-c1ccc(C(=O)O)cc1`, the inhibition was 42% (active).
Regarding `Clc1ccc([C@@H]2CC3CCC2N3)cn1` (some centres undefined), the inhibition was -1.63%.
As to `CCOc1cccc(=NC2CCCCC2)c2c(C)[nH]c(C)c12`, the inhibition was 24.5% (active).
As to `O=S(=O)(c1ccccc1)N1CCC2CCNC2C1` (centres undefined), the inhibition is -4.47%.
Regarding `O=C1NC(=O)N(c2ccccc2)C(=O)/C1=C/c1ccc([N+](=O)[O-])s1`, the inhibition was 30.1% (active).
On to `COP(=O)(Sc1ccccc1)C(Cc1ccccc1)NC(=O)OCc1ccccc1` (centres undefined), for which the inhibition is 15.9%.
For `CCOC(=O)CC(SP1(=S)OCC2(CCCCO2)C(C2CCCCO2)O1)C(=O)OCC` (centres undefined) the value was 55.3% (active); for `Cc1cc(C=C2C(=O)NC(=O)NC2=O)c(C)n1-c1ccncc1`, 3.52%; for `CCC(C)NC1(c2ccccc2)CCCCC1` (centres undefined), -3.67%.
To `CCCOC(=O)C1C2c3ccccc3C(c3ccccc32)C1C(=O)O` (centres undefined) belongs -2.66%.
Take `COc1cc2nc(N3CCN(C(=O)[C@@H]4CCCO4)CC3)nc(N)c2cc1OC`: the inhibition was -2.88%.
Turning to `CCN(CC)C(=O)[C@@H]1C=C2c3cccc4[nH]c(Br)c(c34)C[C@H]2N(C)C1`, the inhibition was 9.48%.
With `CCCCC(=O)N/N=C/c1c(O)n(CCC2=CCCCC2)c(=O)[nH]c1=O`, the inhibition is 4.46%.
With `C=CCN1C(=O)NC(=O)/C(=C/c2ccc(OCC(=O)Nc3ccc(C)cc3)cc2)C1=O`, the inhibition was 2.43%.
In the case of `CC(=NCC1CCCO1)c1c(O)n(-c2ccccc2)c(=O)[nH]c1=O` (centres undefined), the inhibition was -2.12%.
Regarding `CC(C(=O)Nc1ccc(Cl)cc1Cl)N1CC=C(c2ccccc2)CC1` (centres undefined), the inhibition is -2.84%.
Take `CC1C2Cn3c(nc4ccccc43)C1N(C)O2` (centres undefined): the inhibition is 1%.
With `Fc1ccc(N2CCN(Cc3ccc4c(c3)OCO4)CC2)cc1`, the inhibition was -0.82%.
For the molecule `CCOC(=O)c1c(-c2ccccc2)oc2ccc(OC(=O)N(C)C)cc12`, the inhibition is 2.78%.
As for `CC(C)c1ccc(O)c(CN2CCN(c3ccccc3)CC2)c1`, the inhibition was -1.49%.
Consider `Brc1ccc2c(c1)CNCc1cnnn1-2`, for which the inhibition is -6.53%.
To `CCC(=NCCc1ccccc1)c1c(O)n(C2CCCCC2)c(=O)[nH]c1=O` belongs -0.77%.
For `COc1ccccc1N=Nc1c(O)[nH]c(=S)[nH]c1=O`, the inhibition was -3.43%.
As to `Oc1cc2c(cc1CN1CCN(c3ccccc3)CC1)OCO2`, the inhibition is 24.3% (active).
Turning to `Cc1ccc2c(c1)=C/C(=C\c1c(O)[nH]c(=O)[nH]c1=O)C(=O)N=2`, the inhibition was 7.2%.
Turning to `CO[C@H]([C@H](C)/C=C/N(C)C=O)[C@@H](C)C(=O)CC[C@H](C)[C@H](O)[C@H](C)[C@H]1OC(=O)/C=C/C(C)=C/[C@H](O)[C@H](OC)C[C@@H]2C=CC[C@@H](C[C@H](OC)[C@@]3(CO3)[C@@H](OC)C[C@@H](OC)[C@@H]1C)O2`, the inhibition was 1.29%.
`CS(=O)(=O)N1CCC2CCNC2C1` (centres undefined): the inhibition was -2.72%.

(Values after PubChem BioAssay AID652257 (The Scripps Research Institute Molecular Screening Center, 2013).)
